The source made the active and inactive calls.
Assay: E. coli acrAB mutant growth effects, primary screen, E. coli filamentation inducers, strain DRC39, OD650, 24 h (AID 1178);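 also: growth measured as culture turbidity by optical density at 650 nm; test concentration not given here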
Details: higher = more signal, called active from +8 up or from −8 down

z-score, inactive:
O=C1OCCC=C[C@H]2OC34C=CCN(Cn5nnc6ccccc65)C(=O)[C@H]3N(CCCCCCO)C(=O)[C@@H]4C12 (stereo partly drawn) 0.603
O=C1C[C@@](C(=O)NCCN2CCOCC2)(c2ccc([N+](=O)[O-])cc2)[C@@H](c2ccc(CO)cc2I)N1C1CCCCC1 0.497
NC(=O)N1C(=O)C2C(C1=O)C1C=C(CCCO)C2C(c2cccs2)N1Cc1cccc(OC(F)(F)F)c1 (stereo not drawn) -0.205
C=C(/C(=C/C[C@H](OC(C)=O)c1ccccc1OCCO)c1cc(C(=O)OC)ccc1OC)C(C)C -0.0536
CCCC[C@@H](O)C1=C(COc2ccccc2)C[C@H]2C(=O)N(C)C(=O)[C@H]2[C@H]1CO 1.6
O=C1NC(=O)C2C1C=CC(C(O)c1cccc3ccccc13)N2Nc1ccc(Cl)cc1Cl (stereo not drawn) -0.693
COc1ccc(-c2cc3c(c(CCc4ccccc4)n2)[Si](C(C)C)(C(C)C)OC3)cn1 0.152
COC(=O)[C@@]1(Cc2ccc(F)cc2)[C@H]2c3cc(C(=O)N4CCCC4)n(CCc4ccc(O)c(O)c4)c3C[C@H]2CN1C(=O)c1ccccc1 -0.265
CC1=C[C@@]2(CO)C(=O)[C@]3(CO3)[C@@H]1[C@H]1[C@]2(C)C=C(CO)C(=O)[C@]12CO2 0.477
O=C(NCC(F)(F)F)[C@@H]1c2ccccc2C(=O)N(Cc2ccc(OC(F)(F)F)cc2)[C@H]1c1ccc(CO)cc1 0.504
COC(=O)Cn1c(C(=O)N(C)C)cc2c1C[C@H]1CN(C(=O)c3ccccc3)[C@@](Cc3ccc(F)cc3)(C(=O)OC)[C@@H]21 -0.61
COc1ccc([Si](C)(C)[C@H]2[C@H](CC(=O)N(CCO)Cc3ccccc3)O[C@@]3(C(=O)N(Cc4cccc(N5CCOC5=O)c4)c4ccccc43)[C@@H]2C)cc1 -0.566
COCCCNC(=O)[C@]1(CCS(=O)(=O)c2ccccc2)N=C(c2ccc(OCCCO)cc2)O[C@@H]1c1ccccc1CN=[N+]=[N-] 0.0971
[N-]=[N+]=Nc1ccccc1C[C@]1(C(N)=O)N=C(c2ccc(OCCCO)cc2)O[C@H]1c1ccccc1N=[N+]=[N-] 0.892
C#CCN([C@@H](Cc1ccc(O)cc1)C(=O)OC)[C@@H](/C=C/C1CC1)[C@H](O)Cc1ccccc1 -0.933
CN(C)c1ccc(C(O)C2C=CC3C(=O)N(c4ccccc4)C(=O)C3N2Nc2ccc([N+](=O)[O-])cc2)cc1 (stereo not drawn) -0.876
NCCCCCCNC(=O)[C@@H]1C[C@@H]2C(=O)N[C@@H](CCCCN)C(=O)N2[C@@H]1c1cccc(OCCO)c1 0.398
CCOC(=O)C1=CC[C@@H](c2ccc(OCc3ccccc3)c(OC)c2)N(S(=O)(=O)c2ccc(C)cc2)[C@H]1c1ccc(SC)cc1 -0.286
COC(=O)[C@@]1(Cc2ccccc2)[C@H]2c3cc(C(=O)N(C)C)n(Cc4c(CO)[nH]cc(C)c4=O)c3C[C@H]2CN1C(=O)c1ccccc1 -0.198
CN1C(=O)C2C=CC(C(O)COCc3ccccc3)N(N(c3ccccc3)c3ccccc3)C2C1=O (stereo not drawn) 0.202
CCC[C@@H]1C[C@@]1(CCC)[C@@H](NC(=O)OCc1ccccc1)c1ccc(-c2ccccc2)cc1 0.358
COCCOC(=O)N1C(=O)[C@@]2(c3cc(C#CC4=CCCCC4)ccc31)[C@H](c1ccc(OCCO)cc1)N1[C@H](c3ccccc3)[C@H](c3ccccc3)OC(=O)[C@H]1[C@@H]2C(=O)NC[C@H](O)c1ccccc1 -0.441
C=C(CCCC)/C(=C/C[C@@H](OC(=O)c1ccncc1)c1ccccc1OCCO)c1cnc2ccccc2c1 -0.334
CC1CC/C=C\[C@H]2OC34C=CCN(C(C)C)C(=O)[C@H]3N(CCCCCCO)C(=O)[C@@H]4C2C(=O)O1 (stereo partly drawn) 1.05
O=C1C2C=CC(C(O)c3ccc(Br)cc3)N(Nc3ccccc3F)C2C(=O)N1c1ccccc1 (stereo not drawn) 0.774
COC(=O)[C@@]1(Cc2ccc(OC)cc2)[C@H]2c3cc(C(=O)N4CCCC4)n(Cc4cccc5ccccc45)c3C[C@H]2CN1C(=O)c1ccccc1 0.24
CCOC(=O)C1CCCCN1 (stereo not drawn) -0.33
COc1ccc([Si](C)(C)[C@H]2[C@H](CCn3cc([C@H](O)c4ccccc4)nn3)O[C@@]3(C(=O)N(Cc4ccc(N5C(=O)c6cccc7cccc5c67)cc4)c4ccccc43)[C@@H]2C)cc1 1.57

— PubChem BioAssay
